Screening data from PubChem BioAssay.
Methyltransferases: Primary Screen for Target Class Profiling of Small Molecule Inhibitors of Methyltransferases; purified enzyme, MTase-Glo SAH luminescence; stronger effect = lower value; calls only at 40 µM; 3.9% of 25,000 active; AID 1745853, 2022; call rule not given here
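Each enzyme was assayed with SAM and its substrate. SAH formation detected by MTase-Glo luminescence; single-point 40 uM screen[…].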
Calls only; – = inactive; + = active, no number; ! = not confirmed by another sample. Many of the other results were omitted from the sample, so hits are more common in it than they were.

SMILES	Methyltransferases
O=C1CN(Cc2cccc(Br)c2)S(=O)(=O)c2ccccc2N1Cc1ccc(F)cc1	–
CCCC1c2cccn2CCN1C(=O)Nc1ccccc1C(F)(F)F (configuration not stated)	+
Cc1cn([C@H]2CC(N=[N+]=[N-])[C@@H](CO)O2)c(=O)[nH]c1=O (some centres not stated)	–
C[C@@H]1O[C@@H](O[C@H]2[C@H](OC(=O)C34CCC(C)(C)CC3C3=CCC5C6(C)CC(O)C(O[C@@H]7O[C@H](CO)[C@@H](O)[C@H](O)[C@H]7O)C(C)(C(=O)O)C6CCC5(C)C3(CO)CC4)O[C@H](C)[C@H](O)[C@@H]2O)[C@H](O)[C@H](O)[C@H]1O[C@@H]1OC[C@@H](O)[C@H](O)[C@H]1O (some centres not stated)	+
COc1ccc(OC)c(CN2C(=O)c3ccc(-c4ccco4)n3CC2(C)C(=O)NCc2ccccc2)c1 (configuration not stated)	–
CCCn1c(=O)c2ccccc2n2c(SCc3ccc(F)cc3Cl)nnc12	–
CC(C)Cn1c(=O)c2cc(F)ccc2n2c(SCc3ccc(F)cc3)nnc12	–
Cc1ccc(Cn2c(=O)c3ccccc3n3c(CCC(=O)N4CCN(C5CCCCC5)CC4)nnc23)cc1	–
Cc1ccccc1CNC(=O)C1(C)Cc2ccccc2C(=O)N1Cc1ccccc1 (configuration not stated)	–
CCOc1ccccc1CNC(=O)C(CC)n1ccc2cc(S(=O)(=O)N3CCCCC3)ccc21 (configuration not stated)	–
CC1CCC(N2C(=O)c3ccc(-c4ccco4)n3CC2(C)C(=O)NC2CCCCCC2)CC1 (configuration not stated)	–
COc1cccc(C(=O)NC2CCN(c3cc(-c4cccs4)[nH]n3)CC2)c1OC	–
CC(C)CCn1c(=O)c2ccccc2n2c(CCC(=O)NCCCN3CCOCC3)nnc12	–
CCN1CCN(Cc2ccc(NC(=O)c3ccc(C)c(NC(=O)c4cncc(-c5cccs5)c4)c3)cc2C(F)(F)F)CC1	–
COc1cc(/C=C/CO)ccc1O[C@@H]1O[C@H](CO)[C@@H](O)[C@H](O)[C@H]1O	–
Cc1cc2[nH]c(=O)[nH]c2cc1S(=O)(=O)NCCc1ccccc1	–
CCCN1C(=O)c2c(C(=O)NCCc3ccc(OC)cc3OC)ncn2CC1(C)C(=O)NCc1ccc(C)cc1 (configuration not stated)	–
CCOCCCN1C(=O)c2cc3c(OC)ccc(OC)c3n2CC1(C)C(=O)NC1CCCCCC1 (configuration not stated)	–
CN1C(=O)c2cc(C(=O)NCc3ccco3)nn2CC1(C)C(=O)NC1CCCC1 (configuration not stated)	–
N#Cc1ccc(-c2csc(NN=C3CCCC3)n2)cc1	+!
CC(C)Oc1ccc(CN2C(=O)c3cc4ccccc4n3CC2(C)C(=O)NCc2ccccc2)cc1 (configuration not stated)	–
Cn1c(=O)c2[nH]c(-c3ccc(S(=O)(=O)O)cc3)nc2n(C)c1=O	+
COc1cccc(CNC(=O)C(C)n2ccc3cc(S(=O)(=O)N4CCCC4)ccc32)c1OC (configuration not stated)	–
Cn1c(=O)n(C)c2cc(S(=O)(=O)N3CCN(C4CCCCC4)CC3)ccc21	+
COc1ccc(-c2nnc(-c3ccc(Cl)c(S(=O)(=O)N4CCCCC4)c3)o2)cc1	–
SMILES	Methyltransferases
Cc1ccc(NS(=O)(=O)c2ccc3[nH]c4c(c3c2)CCCC4)c(Cl)c1	–
NC(=O)C1CCN(C(=O)CCc2nnc3n(Cc4ccc(F)cc4)c(=O)c4ccccc4n23)CC1	–
Cn1cc(-c2ccc3c(c2)CCN3C(=O)Cc2cccc(C(F)(F)F)c2)c2c(N)ncnc21	–
CC(C)CNC(=O)c1ccc2c(=O)n(CC(C)C)c3nn(CC(N)=O)c(=O)n3c2c1	–
CC(C)c1ccc(N2C(=O)c3cc4sccc4n3CC2(C)C(=O)NC2CCCCC2C)cc1 (configuration not stated)	–
COc1ccc(CNC(=O)c2ccc3c(=O)n(-c4ccc(F)cc4)c4nnc(C)n4c3c2)cc1	–
O=[N+]([O-])c1cc(S(=O)(=O)Nc2ccc(O)c3ccccc23)ccc1Cl	+
CC(C)C1c2cccn2CCN1C(=O)Nc1ccc(F)cc1 (configuration not stated)	–
O=S1(=O)CCN(Cc2cc(NCC3CCOCC3)c3[nH]c(-c4ccccc4)cc3c2)CC1	+
O=C(Cn1ccc2cc(S(=O)(=O)N3CCCCC3)ccc21)NC1CCCCC1	–
C[C@H](Cc1ccc(O)c(O)c1)[C@@H](C)Cc1ccc(O)c(O)c1	+
O=C(Nc1cccc(F)c1)N1CCn2cccc2C1Cc1ccccc1 (configuration not stated)	–
CN(C)S(=O)(=O)c1ccc2c(c1)/C(=C/c1cc3c([nH]1)CCCC3)C(=O)N2	–
CC(C)CCn1c(=O)c2ccccc2n2c(SCC(=O)NCc3ccccc3Cl)nnc12	–
CC(=O)NC1CCN(Cc2cn(-c3ccc(C)cc3)nc2-c2cccc(C)c2)C1 (configuration not stated)	–
COCCNC(=O)CCCc1nnc2n3nc(-c4ccccc4)nc3c3ccccc3n12	–
Cn1c(=O)c2ccc(C(=O)NC3CCCCC3)cc2n2c(SCC(=O)NCc3ccccc3)nnc12	–
Cc1ccc(S(=O)(=O)NCCc2nc(-c3ccc4c(c3)ncn4C)no2)cc1	–
COc1ccc(CNC(=O)Cn2ccc3cc(S(=O)(=O)N4CCCC4)ccc32)c(OC)c1	–
CC(C)n1nc(Cc2cccc3ccccc23)c2c(N)ncnc21	+
CCCn1c(=O)c2ccc(Cl)cc2n2c(SCC(=O)Nc3cccc(OC)c3)nnc12	–
Cc1[nH]c(/C=C2\C(=O)Nc3cc(-c4ccccc4)ccc32)c(C)c1CCC(=O)O	–
O=C(NCc1ccccc1F)c1ccc2c(=O)nc3c(-c4ccccc4)n[nH]n3c2c1	–
CNC1CCC(N(Cc2cccc(-c3ccncc3)c2)C(=O)c2sc3ccccc3c2Cl)CC1 (configuration not stated)	+
Cc1cc2c(cc3n2CC(C)(C(=O)NC2CCCCCC2)N(Cc2ccc4c(c2)OCO4)C3=O)o1 (configuration not stated)	–
SMILES	Methyltransferases
Cn1c(=O)c2[nH]cnc2n(C)c1=O	–
Cn1c(=O)n(C)c2cc(S(=O)(=O)Nc3ccc4c(c3)OCO4)ccc21	–
CCCC1CCC(c2ccc(C(=O)COC(=O)C(Cc3c[nH]c4ccccc34)NC(=O)c3ccc(Cl)cc3)cc2)CC1 (configuration not stated)	–
Cn1nc(-c2ccc(C(F)(F)F)cc2)nc2c(=O)n(C)c(=O)nc1-2	+
COc1ccc(CN2C(=O)c3cc(-c4cccs4)nn3CC2(C)C(=O)NC2CCCCCC2)cc1 (configuration not stated)	–
CN(CCCN1C(=O)c2ccc(-c3ccco3)n2CC1(C)C(=O)NC1CCCC1)Cc1ccccc1 (configuration not stated)	–
COCCCNC(=O)C1(C)Cn2nc(-c3ccccc3)cc2C(=O)N1c1ccc(C)c(Cl)c1 (configuration not stated)	–
